Source: PubChem BioAssay (NCI)
This is part of a sample that, as a whole, favours compounds with a hit. Of some 79,000 tested, about 15% had one in any assay. Calls of active or inactive are those of the source. No stated cut-off is given here; in the data, active means growth inhibition above about 70%; inactive means the rest.

Key:
[1] = NCI Yeast Anticancer Drug Screen. Data for the rad52 strain (AID 147);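 further: 0% = growth of vehicle-treated control cultures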; details: S. cerevisiae rad52 mutant growth inhibition, hits give high values
In short: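 Measured: yeast growth inhibition. System: strain with a defined DNA damage repair alteration. Reference: vehicle-treated control cultures.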

[2] = NCI Yeast Anticancer Drug Screen. Data for the wt1 strain (AID 149);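 further: 0% = growth of vehicle-treated wt1 cultures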; details: S. cerevisiae wt1 strain (SPY 50644) growth inhibition, hits give high values
In short: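 Measured: growth of wt1 yeast under compound versus vehicle treatment, reported as inhibition.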

[3] = NCI Yeast Anticancer Drug Screen. Data for the rad50EPP+ strain (AID 151);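 further: 0% = growth of vehicle-treated control cultures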; details: S. cerevisiae rad50 mutant strain, hits give high values
In short: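 One strain with a rad50 alteration (rad50EPP+) was compound-treated, its growth then compared to that of vehicle controls.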

[4] = NCI Yeast Anticancer Drug Screen. Data for the mgt1 strain (AID 153); details: S. cerevisiae mgt1 mutant growth inhibition, hits give high values
In short: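 After exposure of the mgt1 yeast mutant to compound, growth was measured and reported as inhibition compared with vehicle controls.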

[5] = NCI Yeast Anticancer Drug Screen. Data for the rad50 strain (AID 155);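 further: 0% = growth of vehicle-only cultures of the same strain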; details: S. cerevisiae rad50 strain growth inhibition, hits give high values
In short: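 Growth of the mutant yeast was measured after compound exposure and referenced to vehicle-treated cultures.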

[6] = NCI Yeast Anticancer Drug Screen. Data for the mec2-1 strain (AID 157); details: S. cerevisiae mec2-1 strain, hits give high values
In short: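 Test agents were screened against the mec2-1 yeast strain, with defined DNA repair or cell cycle alteration. Growth was scored as inhibition against vehicle-only controls.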

[7] = NCI Yeast Anticancer Drug Screen. Data for the rad14 strain (AID 159);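 further: 0% = growth of vehicle-treated control cultures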; details: S. cerevisiae rad14 strain growth inhibition, hits give high values
In short: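 Here, inhibition of yeast growth was measured after compound exposure, using a strain with a genetic defect in DNA damage repair and vehicle-treated cultures as the reference.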

[8] = NCI Yeast Anticancer Drug Screen. Data for the sgs1 mgt1 strain (AID 161);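 further: 0% = growth of cultures given vehicle only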; details: S. cerevisiae sgs1 mgt1 strain, hits give high values
In short: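 Read-out: growth inhibition vs vehicle controls. Cells: mutant yeast strain deficient in DNA damage repair.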

[9] = NCI Yeast Anticancer Drug Screen. Data for the CLN2oe strain (AID 163);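 further: 0% = growth of vehicle-only control cultures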; details: S. cerevisiae CLN2oe strain, hits give high values
In short: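 Here, growth inhibition in a cell-cycle-altered yeast strain after compound exposure was quantified against vehicle control growth.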

[10] = NCI Yeast Anticancer Drug Screen. Data for the cln2 rad14 strain (AID 165);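 further: 0% = growth equal to vehicle treated cultures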; details: S. cerevisiae cln2 rad14 strain, hits give high values
In short: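 Growth of compound-exposed yeast (cln2 rad14 genotype) measured and expressed as inhibition relative to vehicle.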

[11] = NCI Yeast Anticancer Drug Screen. Data for the bub3 strain (AID 167); details: S. cerevisiae bub3 mutant strain, hits give high values
In short: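 Whole-cell yeast assay. The mutant strain was incubated with compounds, and growth inhibition was determined by comparison with vehicle-treated cells.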

[12] = NCI Yeast Anticancer Drug Screen. Data for the wt2 strain (AID 169);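 further: 0% = growth of vehicle-treated yeast cultures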; details: S. cerevisiae wt2 strain growth inhibition, hits give high values
In short: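 Genetically defined yeast strains from a DNA-repair/cell-cycle panel were used. Compound-exposed yeast growth was measured, and the inhibition was calculated relative to vehicle treatment.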

[13] = NCI Yeast Anticancer Drug Screen. Data for the mlh1 strain (AID 171);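 further: 0% = growth of vehicle-treated control cultures of the same strain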; details: S. cerevisiae mlh1 strain growth inhibition, hits give high values
In short: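 Here the genetically defined yeast mutant is grown with each compound, and the extent to which its growth falls below that of vehicle-exposed cells is reported.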

[14] = NCI Yeast Anticancer Drug Screen. Data for the mlh1 rad18 strain (AID 175); details: S. cerevisiae mlh1 rad18 strain growth inhibition, hits give high values
In short: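 In this whole-cell yeast screen, a strain with altered DNA damage repair is challenged with compound, and its growth is measured against matched vehicle-treated controls.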

[15] = NCI Yeast Anticancer Drug Screen. Data for the rad18 strain (AID 177); details: S. cerevisiae rad18 mutant growth inhibition, hits give high values
In short: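 Screen uses a yeast strain with a defined lesion in DNA damage repair; compound effect is read as loss of growth compared to untreated vehicle cultures.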

[16] = NCI Yeast Anticancer Drug Screen. Data for the sgs1 strain (AID 173);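 further: 0% = growth of vehicle-only control cultures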; details: S. cerevisiae sgs1 mutant, hits give high values
In short: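 Relative growth inhibition, referenced to vehicle, was determined in a yeast strain with a defined alteration affecting DNA damage repair or cell cycle control after compound exposure.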

[17] = at 5.0 µM (retest, dose inferred, filed as 0.5)
[18] = at 50.0 µM (retest, dose inferred, filed as 5.0)

Measured: growth inhibition

CO[C@@]1([C@@H](Cl)c2ccccc2)C(=O)N(C)/C(=C\c2ccccc2)C(=O)N1C
active: [8]; [18] 96% | [12]; at 100.0 µM 79%
inactive: [1]; at 1.2 µM 0% | [1]; at 3.7 µM 1% | [1]; at 11.0 µM 3% | [1]; at 33.0 µM 7% | [1]; at 100.0 µM 8% | [2]; at 1.2 µM 0% | [2]; at 3.7 µM 0% | [2]; at 11.0 µM -2% | [2]; at 33.0 µM -1% | [2]; at 100.0 µM -1% | [3]; at 1.2 µM -1% | [3]; at 3.7 µM -3% | [3]; at 11.0 µM -6% | [3]; at 33.0 µM 0% | [3]; at 100.0 µM 5% | [4]; at 1.2 µM -1% | [4]; at 3.7 µM -1% | [4]; at 11.0 µM -1% | [4]; at 33.0 µM 39% | [4]; at 100.0 µM 50% | [5]; at 1.2 µM 2% | [5]; at 3.7 µM 6% | [5]; [17] -12% | [5]; at 11.0 µM 9% | [5]; at 33.0 µM 11% | [5]; [18] 14% | [5]; at 50.0 µM -7.3% | [5]; at 100.0 µM 15% | [6]; at 1.2 µM -3% | [6]; at 3.7 µM -1% | [6]; [17] -2% | [6]; at 11.0 µM 0% | [6]; at 33.0 µM 4% | [6]; [18] 4% | [6]; at 50.0 µM 11% | [6]; at 100.0 µM 8% | [7]; at 1.2 µM 1% | [7]; at 3.7 µM 3% | [7]; at 11.0 µM 8% | [7]; at 33.0 µM 10% | [7]; at 100.0 µM 11% | [8]; [17] -13% | [8]; at 50.0 µM 43.6% | [9]; at 1.2 µM -1% | [9]; at 3.7 µM 0% | [9]; at 11.0 µM -1% | [9]; at 33.0 µM 5% | [9]; at 100.0 µM 7% | [10]; [17] -8% | [10]; [18] 15% | [10]; at 50.0 µM 36.1% | [11]; at 1.2 µM -1% | [11]; at 3.7 µM -3% | [11]; [17] -11% | [11]; at 11.0 µM 0% | [11]; at 33.0 µM 10% | [11]; [18] 20% | [11]; at 50.0 µM -6.35% | [11]; at 100.0 µM 19% | [12]; at 1.2 µM 2% | [12]; at 3.7 µM 0% | [12]; at 11.0 µM -1% | [12]; at 33.0 µM 48% | [13]; at 1.2 µM 0% | [13]; at 3.7 µM -2% | [13]; at 11.0 µM -1% | [13]; at 33.0 µM 9% | [13]; at 100.0 µM 67% | [14]; [17] -10% | [14]; [18] 10% | [14]; at 50.0 µM 9% | [15]; at 1.2 µM 0% | [15]; at 3.7 µM 0% | [15]; at 11.0 µM -1% | [15]; at 33.0 µM 4% | [15]; at 100.0 µM 9%

CCN(CC)CCNc1ccc2ncn3c4ccc(O)cc4c(=O)c1c23
active: [1]; at 33.0 µM 75% | [1]; at 100.0 µM 85% | [5]; at 33.0 µM 81% | [5]; at 100.0 µM 87%
inactive: [1]; at 1.2 µM 9% | [1]; at 3.7 µM 28% | [1]; at 11.0 µM 56% | [2]; at 1.2 µM 0% | [2]; at 3.7 µM -2% | [2]; at 11.0 µM -4% | [2]; at 33.0 µM -2% | [2]; at 100.0 µM 1% | [3]; at 1.2 µM -1% | [3]; at 3.7 µM 6% | [3]; at 11.0 µM 13% | [3]; at 33.0 µM 26% | [3]; at 100.0 µM 39% | [4]; at 1.2 µM -3% | [4]; at 3.7 µM -6% | [4]; at 11.0 µM -1% | [4]; at 33.0 µM 1% | [4]; at 100.0 µM 1% | [5]; at 1.2 µM 13% | [5]; at 3.7 µM 32% | [5]; [17] 65% | [5]; at 11.0 µM 65% | [5]; [18] 65% | [5]; at 50.0 µM -6.6% | [6]; at 1.2 µM -3% | [6]; at 3.7 µM -3% | [6]; [17] 18% | [6]; at 11.0 µM -2% | [6]; at 33.0 µM 4% | [6]; [18] 18% | [6]; at 50.0 µM 3.05% | [6]; at 100.0 µM 22% | [7]; at 1.2 µM 2% | [7]; at 3.7 µM -1% | [7]; at 11.0 µM 3% | [7]; at 33.0 µM 3% | [7]; at 100.0 µM 6% | [8]; [17] 13% | [8]; [18] 13% | [8]; at 50.0 µM -33.6% | [9]; at 1.2 µM -4% | [9]; at 3.7 µM 1% | [9]; at 11.0 µM 0% | [9]; at 33.0 µM 2% | [9]; at 100.0 µM -1% | [10]; [17] 18% | [10]; [18] 18% | [10]; at 50.0 µM 19.9% | [11]; at 1.2 µM -7% | [11]; at 3.7 µM -9% | [11]; [17] 30% | [11]; at 11.0 µM 3% | [11]; at 33.0 µM 4% | [11]; [18] 30% | [11]; at 50.0 µM 8.45% | [11]; at 100.0 µM -11% | [12]; at 1.2 µM -1% | [12]; at 3.7 µM 1% | [12]; at 11.0 µM -3% | [12]; at 33.0 µM 1% | [12]; at 100.0 µM -2% | [13]; at 1.2 µM -5% | [13]; at 3.7 µM -4% | [13]; at 11.0 µM -2% | [13]; at 33.0 µM -5% | [13]; at 100.0 µM 10% | [16]; at 1.2 µM -4% | [16]; at 3.7 µM -6% | [16]; at 11.0 µM -6% | [16]; at 33.0 µM -4% | [16]; at 100.0 µM -1% | [14]; [17] 25% | [14]; [18] 25% | [14]; at 50.0 µM 64.7% | [15]; at 1.2 µM 0% | [15]; at 3.7 µM -4% | [15]; at 11.0 µM -11% | [15]; at 33.0 µM -8% | [15]; at 100.0 µM -14%
